Source: the supplement of paper PMC10338343
± gives the standard deviation.

Legend:
[1] = test system: MILI (PIWIL2) piRISC loaded with piRNA #1 (26 nt); assay: pre-steady-state target cleavage rate (min^-1); guide: piRNA #1 5'p-UGAGGUAGUAGGUUGUAUAGUAUCCA; higher = faster piRNA-guided slicing of the target; conditions: auxiliary factor: 500 nM mouse GTSF1;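 note: 1 nM active piRISC with 0.1 nM target library at 33 °C single turnover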
Procedure, shortened: (§1)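 Active affinity-purified piRISC carrying one synthetic guide (1 nM) was mixed with a transcribed, DNA-blocked target RNA library […] in HEPES–potassium acetate buffer at 33 °C for 0–8 or 0–960 min, with or without 500 nM GTSF1 partner protein. Uncleaved targets were then sequenced and normalised to depth and to weakly complementary targets. Three trials were pooled, and k3 was capped at 0.0001 min^-1. A burst-and-steady-state fit was applied to obtain the pre-steady-state cleavage rate.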

[2] = test system: EfPiwi piRISC loaded with piRNA #1 (26 nt); assay: pre-steady-state target cleavage rate (min^-1); auxiliary factor: 500 nM Ephydatia muelleri Gtsf1; guide: piRNA #1 5'p-UGAGGUAGUAGGUUGUAUAGUAUCCA; MIWI and MILI are mouse PIWI proteins and EfPiwi is from a freshwater sponge; tags in brackets are library labels; higher = faster piRNA-guided slicing of the target
Procedure, shortened: as §1

Sequence: GGAGACGAUACUAUACAACCUAUCUACCUCA
- pre-steady-state target cleavage rate [1]: 0.17 ± 0.017
- pre-steady-state target cleavage rate [2]: 0.00473 ± 0.0019

Sequence: GGAGACCUAUGGAUACAACCUACUACCUCA
- pre-steady-state target cleavage rate [1]: 0.0189 ± 0.0046
- pre-steady-state target cleavage rate [2]: 0.00946 ± 0.005

Sequence: GGAGAGGAUACUAUACAACCUACAAGCUCA
- pre-steady-state target cleavage rate [1]: 0.00476 ± 0.0031
- pre-steady-state target cleavage rate [2]: 0.00284 ± 0.0023

Sequence: GGAGACGAUACUAUACAACCUACUUCCUGA
- pre-steady-state target cleavage rate [1]: 0.00812 ± 0.005
- pre-steady-state target cleavage rate [2]: 0.00342 ± 0.002

Sequence: GGAGUGGAUACUAUACAACCUGCUACCUCA
- pre-steady-state target cleavage rate [1]: 0.0658 ± 0.0067
- pre-steady-state target cleavage rate [2]: 0.0792 ± 0.029

Sequence: GGAGUCGAUACUAUACAAGCUACUACCUCA
- pre-steady-state target cleavage rate [1]: 0.142 ± 0.011
- pre-steady-state target cleavage rate [2]: 0.00581 ± 0.0024

Sequence: GGAGAGGAUACUAUAAAACCUACUACCUCA
- pre-steady-state target cleavage rate [1]: 0.181 ± 0.013
- pre-steady-state target cleavage rate [2]: 0.00425 ± 0.0029

Sequence: GGAGACCAUACUAUACAACCUACAUACCUCA
- pre-steady-state target cleavage rate [1]: 0.146 ± 0.018
- pre-steady-state target cleavage rate [2]: 0.00306 ± 0.0029

Sequence: GGAGAGGAUACUAUACAUCGUACUACCUCA
- pre-steady-state target cleavage rate [1]: 0.0374 ± 0.0069
- pre-steady-state target cleavage rate [2]: 0.00364 ± 0.0019

Sequence: GGAGACCUAACUAUCCAACCUACUACCUCA
- pre-steady-state target cleavage rate [1]: 0.208 ± 0.038
- pre-steady-state target cleavage rate [2]: 0.00727 ± 0.004

Sequence: GGAGACCAUACUACUACAACCUACUACCUCA
- pre-steady-state target cleavage rate [1]: 0.137 ± 0.015
- pre-steady-state target cleavage rate [2]: 0.0205 ± 0.0057

Sequence: GGAGUGGAUACUAUCCAACCUACUACCUCA
- pre-steady-state target cleavage rate [1]: 0.197 ± 0.01
- pre-steady-state target cleavage rate [2]: 0.0097 ± 0.0041

Sequence: GGAGACCAUUCUAUACAACCUACUAGCUCA
- pre-steady-state target cleavage rate [1]: 0.0909 ± 0.015
- pre-steady-state target cleavage rate [2]: 0.00323 ± 0.0026

Sequence: GGAGACGAUUCAAUACAACCUACUACCUCA
- pre-steady-state target cleavage rate [1]: 0.104 ± 0.012
- pre-steady-state target cleavage rate [2]: 0.0447 ± 0.018

Sequence: GGAGUGGAUACUAUACAACCUACUACCGCA
- pre-steady-state target cleavage rate [1]: 0.0694 ± 0.0095
- pre-steady-state target cleavage rate [2]: 0.00573 ± 0.002

Sequence: GGAGACGAUUCUAUACAACCUACUACCACA
- pre-steady-state target cleavage rate [1]: 0.219 ± 0.015
- pre-steady-state target cleavage rate [2]: 0.00382 ± 0.0024

Sequence: GGAGACCAUACUAUACGACCUACUACCUCA
- pre-steady-state target cleavage rate [1]: 0.0852 ± 0.016
- pre-steady-state target cleavage rate [2]: 0.0094 ± 0.0037

Sequence: GGAGACGAUACUAUACAACCUACUACCUCU [g2:g24:cont:t1U]
- pre-steady-state target cleavage rate [1]: 0.24 ± 0.019
- pre-steady-state target cleavage rate [2]: 1.35 ± 0.49

Sequence: GGAGACGAUACUAUCACAACCUACUACCUCA
- pre-steady-state target cleavage rate [1]: 0.221 ± 0.017
- pre-steady-state target cleavage rate [2]: 0.0153 ± 0.0062

Sequence: GGAGACCUUUCAAUACAACCUACUACCUCA
- pre-steady-state target cleavage rate [1]: 0.0649 ± 0.017
- pre-steady-state target cleavage rate [2]: 0.00501 ± 0.0042

Sequence: GGAGUGGAAACUAUACAACCUACUACCACA
- pre-steady-state target cleavage rate [1]: 0.129 ± 0.018
- pre-steady-state target cleavage rate [2]: 0.00336 ± 0.0029

Sequence: GGAGACGAUACUAUACAACCUACUACGUGA
- pre-steady-state target cleavage rate [1]: 0.0822 ± 0.021
- pre-steady-state target cleavage rate [2]: 0.00515 ± 0.0026

Sequence: GGAGUGGAUACUAUACAACCUCUACCUCA
- pre-steady-state target cleavage rate [1]: 0.0226 ± 0.0033
- pre-steady-state target cleavage rate [2]: 0.0673 ± 0.023

Sequence: GGAGACCUAUGUAUACAACCUACUACUCUCA
- pre-steady-state target cleavage rate [1]: 0.117 ± 0.013
- pre-steady-state target cleavage rate [2]: < 0.0001

Sequence: GGAGACGUUACUAUACAACGUACUACCUCA
- pre-steady-state target cleavage rate [1]: 0.0206 ± 0.0027
- pre-steady-state target cleavage rate [2]: 0.00362 ± 0.0014

Sequence: GGAGACCAUACUAUACAACCUACUAGGAGA [g6:g23:cont:t1A]
- pre-steady-state target cleavage rate [1]: 0.00402 ± 0.0038
- pre-steady-state target cleavage rate [2]: 0.00788 ± 0.0042

Sequence: GGAGACCUAACAAUACAACCUACUACCUCA
- pre-steady-state target cleavage rate [1]: 0.0822 ± 0.019
- pre-steady-state target cleavage rate [2]: 0.00868 ± 0.0037

Sequence: GGAGUGGAUACUAUACAACCUACUAUCUCA
- pre-steady-state target cleavage rate [1]: 0.137 ± 0.011
- pre-steady-state target cleavage rate [2]: 0.0684 ± 0.026

Sequence: GGAGACCUAUCUAAUACAACCUACUACCUCA
- pre-steady-state target cleavage rate [1]: 0.0342 ± 0.0069
- pre-steady-state target cleavage rate [2]: 0.00579 ± 0.004

Sequence: GGAGAGGAAUACUAUACAACCUACUACCUCA
- pre-steady-state target cleavage rate [1]: 0.172 ± 0.0098
- pre-steady-state target cleavage rate [2]: 0.0974 ± 0.034

Sequence: GGAGUGGAUACUAUACUACCUACUACCACA
- pre-steady-state target cleavage rate [1]: 0.143 ± 0.013
- pre-steady-state target cleavage rate [2]: 0.0024 ± 0.0017

Sequence: GGAGAGGAAACUAUACAACCUACUACGUCA
- pre-steady-state target cleavage rate [1]: 0.034 ± 0.011
- pre-steady-state target cleavage rate [2]: 0.00364 ± 0.0025

Sequence: GGAGAGGUUACAAUACAACCUACUACCUCA
- pre-steady-state target cleavage rate [1]: 0.181 ± 0.014
- pre-steady-state target cleavage rate [2]: 0.00504 ± 0.0035

Sequence: GGAGACGAUACUAUACAAGCUACUACCACA
- pre-steady-state target cleavage rate [1]: 0.311 ± 0.016
- pre-steady-state target cleavage rate [2]: 0.00387 ± 0.0017

Sequence: GGAGACCUAACUAUACAACCUACUCCCUCA
- pre-steady-state target cleavage rate [1]: 0.0941 ± 0.022
- pre-steady-state target cleavage rate [2]: 0.00341 ± 0.0031

Sequence: GGAGAGGAAACUAUACAACCUACUACCUGA
- pre-steady-state target cleavage rate [1]: 0.047 ± 0.014
- pre-steady-state target cleavage rate [2]: 0.0041 ± 0.0024

Sequence: GGAGACGAAACUAUACAACCUACUACGUCA
- pre-steady-state target cleavage rate [1]: 0.0713 ± 0.022
- pre-steady-state target cleavage rate [2]: 0.00245 ± 0.0024

Sequence: GGAGACGAUACUAUACAACCUAGAACCUCA
- pre-steady-state target cleavage rate [1]: 0.0145 ± 0.0064
- pre-steady-state target cleavage rate [2]: 0.00278 ± 0.0012

Sequence: GGAGACCUAUGAUAACAACCUACUACGCUCA
- pre-steady-state target cleavage rate [1]: 0.00466 ± 0.0023
- pre-steady-state target cleavage rate [2]: < 0.0001

Sequence: GGAGACCUAUGAAUACAACCUACUACCUCU [g2:g18:cont:t1U]
- pre-steady-state target cleavage rate [1]: 0.0139 ± 0.0044
- pre-steady-state target cleavage rate [2]: 0.688 ± 0.25

Sequence: GGAGAGGAUACUAUACAACGUUCUACCUCA
- pre-steady-state target cleavage rate [1]: 0.00213 ± 0.0019
- pre-steady-state target cleavage rate [2]: 0.00409 ± 0.0022

Sequence: GGAGACCAAAGUAUACAACCUACUACCUCA
- pre-steady-state target cleavage rate [1]: 0.0438 ± 0.0093
- pre-steady-state target cleavage rate [2]: 0.0166 ± 0.0082

Sequence: GGAGAGGAUACAUACAACCUACUACCUCA
- pre-steady-state target cleavage rate [1]: 0.137 ± 0.016
- pre-steady-state target cleavage rate [2]: 0.0103 ± 0.005

Sequence: GGAGACGAUACUAUAGAACCUACUAGCUCA
- pre-steady-state target cleavage rate [1]: 0.0159 ± 0.0077
- pre-steady-state target cleavage rate [2]: 0.00419 ± 0.0018

Sequence: GGAGUGGAUACUAUACAACCUACUACGUGA
- pre-steady-state target cleavage rate [1]: 0.0157 ± 0.0044
- pre-steady-state target cleavage rate [2]: 0.00378 ± 0.0015

Sequence: GGAGACGUUACUAUACAACCUACUAGCUCA
- pre-steady-state target cleavage rate [1]: 0.0954 ± 0.016
- pre-steady-state target cleavage rate [2]: 0.0029 ± 0.0017

Sequence: GGAGACGAUACAAUACUACCUACUACCUCA
- pre-steady-state target cleavage rate [1]: 0.201 ± 0.017
- pre-steady-state target cleavage rate [2]: 0.00238 ± 0.0021

Sequence: GGAGACGAUACUAUUCAACCUACUACGUCA
- pre-steady-state target cleavage rate [1]: 0.0915 ± 0.011
- pre-steady-state target cleavage rate [2]: 0.00311 ± 0.0016

Sequence: GGAGAGGUUACUAUACAACCUACUAGCUCA
- pre-steady-state target cleavage rate [1]: 0.00459 ± 0.0029
- pre-steady-state target cleavage rate [2]: 0.00306 ± 0.0015

Sequence: GGAGACCAAACUAUACAACGUACUACCUCA
- pre-steady-state target cleavage rate [1]: 0.0124 ± 0.0071
- pre-steady-state target cleavage rate [2]: 0.00528 ± 0.0034

Sequence: GGAGACCAUUCUUUACAACCUACUACCUCA
- pre-steady-state target cleavage rate [1]: 0.0902 ± 0.012
- pre-steady-state target cleavage rate [2]: 0.0111 ± 0.0056

Sequence: GGAGUGGAUACUAUAGAACCUACUAGCUCA
- pre-steady-state target cleavage rate [1]: 0.00733 ± 0.0025
- pre-steady-state target cleavage rate [2]: 0.00232 ± 0.0015

Sequence: GGAGACCAUACUAUACAACCUACUACCUGCA
- pre-steady-state target cleavage rate [1]: 0.213 ± 0.023
- pre-steady-state target cleavage rate [2]: 0.00318 ± 0.002

Sequence: GGAGACCUAACUAUACAACCUACUUCCUCA
- pre-steady-state target cleavage rate [1]: 0.0606 ± 0.02
- pre-steady-state target cleavage rate [2]: 0.00336 ± 0.0029
